PubChem BioAssay AID690 (Sanford-Burnham Center for Chemical Genomics, 2007)
In all, about 96,000 compounds went through this assay and about 80 (0.08%) were called active. No rule for the calls is given here. Only a sample is shown. Potency and affinity values are given separately.

target: Alkaline phosphatase, placental type (Homo sapiens) (UniProt P05187); experiment: inhibition of human placental alkaline phosphatase – biochemical, luminescence, HTS (AID 690); settings: purified PLAP, luminescent substrate; at 20 µM; hits give high values
Sequence (P05187 whole entry, looked up): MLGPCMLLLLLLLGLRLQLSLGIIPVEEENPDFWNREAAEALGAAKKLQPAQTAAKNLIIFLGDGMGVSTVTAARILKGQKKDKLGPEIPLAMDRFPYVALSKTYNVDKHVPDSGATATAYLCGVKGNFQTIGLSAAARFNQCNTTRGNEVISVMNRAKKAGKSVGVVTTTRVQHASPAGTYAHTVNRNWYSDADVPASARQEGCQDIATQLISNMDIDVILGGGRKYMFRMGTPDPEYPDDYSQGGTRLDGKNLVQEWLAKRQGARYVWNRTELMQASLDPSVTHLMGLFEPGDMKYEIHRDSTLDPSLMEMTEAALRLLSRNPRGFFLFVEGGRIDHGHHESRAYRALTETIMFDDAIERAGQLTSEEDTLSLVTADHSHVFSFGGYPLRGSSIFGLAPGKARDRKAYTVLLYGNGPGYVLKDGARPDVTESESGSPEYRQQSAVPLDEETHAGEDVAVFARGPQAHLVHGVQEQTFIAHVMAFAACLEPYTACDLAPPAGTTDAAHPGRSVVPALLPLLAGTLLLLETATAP

inhibition, inactive:
CCCc1nc(NCc2ccccn2)c2nnn(Cc3ccccc3F)c2n1 -1.1%, COc1ccc(NC(=O)Cc2cccs2)c(OC)c1 9.5%, O=C(Cc1n[nH]c(=O)[nH]c1=O)N/N=C/c1ccccc1 -5.4%, CCn1c(SCC(=O)O)nnc1-c1ccccc1 -9.1%, CCn1c(SCC(=O)c2ccc(O)c(O)c2)nnc1-c1ccc(C)cc1 -7.9%, Cc1ccccc1CSc1nccn1-c1ccccc1 19%, COc1cccc(C2=Nn3c(nnc3-c3ccccc3O)SC2)c1 -37.4%, COc1ccc(-c2nnc3n2N=C(c2cccc(Br)c2)CS3)cc1OC 7.3%, COc1ccc(C2=Nn3c(nnc3-c3ccco3)SC2)cc1OC 14.5%, COc1ccc(C2=Nn3c(nnc3-c3ccco3)SC2)cc1 -72.6%, CCOC(=O)CC1C(=O)NCCN1C(=O)c1cccc(C(F)(F)F)c1 (stereo not drawn) 4.8%, COc1ccc(S(=O)(=O)NCC(=O)N(CC(=O)NCC2CCCO2)c2cc(C)ccc2C)cc1 (stereo not drawn) -64.9%, Cc1ccc(Cn2nnnc2CN2CCC(c3nc4ccc(Cl)cc4[nH]3)CC2)cc1 -87.9%, Cc1cc2nc(C3CCN(Cc4nnnn4Cc4ccccc4)CC3)[nH]c2cc1C -140%, COCCCNC(=O)CCn1c(=O)c2ccccc2n(CC(=O)Nc2cc(Cl)ccc2C)c1=O 7.1%, Cc1c(O)ccc(C(=O)COc2ccccc2F)c1O 8.2%, C=CCNc1ncnc2ccccc12 7.5%, Cc1ccc(N2Cc3ccccc3OC(C)C2=O)cc1 (stereo not drawn) -23.8%, Cc1cn2c(-c3cccnc3)nnc2s1 3.7%, CCCn1c(=O)[nH]c(=O)c2c1nc(-c1ccc(OC(F)F)cc1)n2CCN1CCOCC1 12.5%, COCc1[nH]nc2c1C(c1ccc(OC)c(OC)c1)C(C#N)=C(N)O2 (stereo not drawn) -0.8%, COCc1[nH]nc2c1C(c1ccc(OC)cc1)C(C#N)=C(N)O2 (stereo not drawn) 6.1%, CCCc1[nH]nc2c1C(c1cccc(OC)c1)C(C#N)=C(N)O2 (stereo not drawn) -46.3%, CCCc1[nH]nc2c1C(c1cc(OC)cc(OC)c1)C(C#N)=C(N)O2 (stereo not drawn) -45.4%, CC(=O)N(C)c1ccc(NC(=O)/C=C/c2ccccc2Cl)cc1 0.9%, CCC1=C(OC(=O)c2ccccc2)C(C)(C)C(c2ccccc2)OC1=O (stereo not drawn) 22.6%, CC1=C(C(N)=O)C(c2ccncc2)n2nc(-c3ccccc3Cl)nc2N1 (stereo not drawn) 8.9%, CCOC(=O)c1ccc(CNC(=O)Cn2nnc(-c3ccc(C)cc3)n2)o1 1.5%, COC(=O)c1ccc(C)c(NC(=O)Cn2cnc3ccccc3c2=O)c1 5.9%, CCN=c1scc(-c2ccco2)n1/N=C/c1ccc(OC)c(O)c1 -2.2%, CCN=c1scc(-c2ccco2)n1/N=C/c1ccc(O)cc1 -11.5%, CCc1ccc(CN2CCN(S(=O)(=O)Cc3ccccc3)CC2)cc1 11.5%, CC(=O)Nc1ccc(-c2cc3ccccc3o2)cc1 0.5%, Cc1ccccc1C(=O)c1cccn1CC(=O)NCC1CCCO1 (stereo not drawn) -11.1%, COc1cccc(/C=C2\N=C3CCCCCN3C2=O)c1 2.1%, COc1ccc(/C=C2\N=C3CCCCCN3C2=O)cc1OC -6.1%, Cc1ccc(NC(=S)NC(NC(=O)Cc2cccc3ccccc23)C(Cl)(Cl)Cl)cc1 (stereo not drawn) 36.5%, Cc1ccc(C)c(NC(=S)NC(NC(=O)N(C)C)C(Cl)(Cl)Cl)c1 (stereo not drawn) -58%, Cc1nc(N2CCN(S(=O)(=O)c3ccccc3)CC2)c2c3c(sc2n1)CC(C)CC3 (stereo not drawn) -34.1%, O=C1c2ccc3c4c(ccc(c24)C(=O)N1Cc1cccnc1)C(=O)N(Cc1cccnc1)C3=O 4.9%, CC(O)CNc1nc2c(c(=O)n(C)c(=O)n2C)n1C/C=C/c1ccccc1 (stereo not drawn) -20.9%, CCCN1/C(=C2/SC(=S)N(CC)C2=O)C=Cc2ccccc21 11.9%, CCN1C(=O)/C(=C2\C=Cc3ccccc3N2CC)SC1=S 23.5%, CCn1ncc(Br)c1C(=O)N(C)C12CC3CC(CC(C3)C1)C2 -9.1%, CN(CCNC(=O)c1cccc(N2CCCC2=O)c1)Cc1ccccc1 -40.3%, O=P(C1=C(N2CCOCC2)/C(=C\c2ccccc2)CC1)(N1CCOCC1)N1CCOCC1 -69.4%, O=C1Nc2ccccc2/C1=N\N=C\C1=C(N2CCOCC2)C(=C\c2ccccc2)/CC1 -12.2%, O=C(O)c1c(Cl)c(Cl)c(Cl)c(Cl)c1C(=O)N1CCCC1 -10.8%, CCOCC(O)CSCc1ccc(Cl)cc1 (stereo not drawn) -5%, COc1ccc(CNC(=O)c2ccc(-c3ccccc3)cc2)cc1 6.9%, Fc1cccc(Cl)c1CSc1nnnn1-c1ccc2c(c1)OCO2 22.7%, Fc1ccccc1CSc1nnnn1-c1ccc2c(c1)OCO2 13.8%, CCOC(=O)CC(=O)CSc1nc2c(cc1C#N)CCC2 0%, CC(C)NS(=O)(=O)c1ccc(OCC(=O)NCc2ccccc2)cc1 -1.7%, O=C1C2C3C=CC(C3)C2C(=O)N1c1n[nH]c(CCc2ccccc2)n1 (stereo not drawn) 30%, O=C1C2C3C=CC(C3)C2C(=O)N1c1cccc(N2C(=O)C3C4C=CC(C4)C3C2=O)n1 (stereo not drawn) -1.8%, O=C1C2CC=CCC2C(=O)N1c1n[nH]c(Cc2ccccc2)n1 (stereo not drawn) 62.3%, O=C1C2CC=CCC2C(=O)N1c1n[nH]c(CCc2ccccc2)n1 (stereo not drawn) -20.2%, O=C1C2C3C=CC(C3)C2C(=O)N1Cc1cccnc1 (stereo not drawn) 0.6%, O=C1C2C3C=CC(C3)C2C(=O)N1c1cccnc1 (stereo not drawn) 15.9%, Cc1ccc(SCCNC(=O)C(CO)(CO)CO)cc1 11.9%, COc1ccc(CN(Cc2cc3ccc(C)cc3[nH]c2=O)Cc2nnnn2C2CCCC2)cc1 -54.8%, Cc1ccc(-c2cc(C(=O)N/N=C\c3cnn(C)c3C)c3ccccc3n2)cc1C -102%, C=CCn1c(SCC(=O)Nc2ccccc2OC)nnc1-c1ccco1 8%, O=C(C1CC1)N1CCN=C1SCc1cccc(C(F)(F)F)c1 3%, CCOCCCNC(=O)C1CCCN1S(=O)(=O)c1ccc(Cl)cc1 (stereo not drawn) 8.4%, C#CC(CC)(CC)NC(=O)c1c(C)noc1C 4.5%, O=C(Cc1cccs1)NCc1ccc(F)cc1 -6%, CN1CCN(c2nc3c(c(=O)n(C)c(=O)n3C)n2CC(=O)C23CC4CC(CC(C4)C2)C3)CC1 -54.5%, O=C1/C(=C/c2cccs2)SC(=S)N1c1ccccc1 12.2%, CCN(CC)c1ccc(N2C(=O)/C(=C/c3cccs3)SC2=S)cc1 3.4%, CC(C)N(CCNS(=O)(=O)c1ccc(Cl)cc1)C(C)C 9.6%, O=C(Nc1ccccc1C(F)(F)F)c1ccc(CN2CCC(Cc3ccccc3)CC2)cc1 -22.3%, Cc1nn(-c2ccccc2)c(C)c1/C=N/NC(=O)c1cc(C(C)(C)C)[nH]n1 -32%, Cc1ccc(-c2cc(C(=O)N/N=C/c3c(C)nn(-c4ccccc4)c3C)[nH]n2)cc1 -2.5%, O=c1[nH]c(CSc2nnc(-c3ccncc3)n2Cc2ccco2)nc2ccccc12 -3.5%, N=c1oc2ccc3ccccc3c2cc1-c1nnc2n1CCCCC2 -35.4%, CC1CCC/C(=N/Nc2ccc([N+](=O)[O-])cc2[N+](=O)[O-])C1 (stereo not drawn) 21.1%, O=[N+]([O-])c1ccc(C2CCCC/C2=N/OCc2ccc(F)cc2)c([N+](=O)[O-])c1 (stereo not drawn) 25.8%, CCN(CC)CCCNC(=O)N[C@@H](Cc1ccccc1)C(=O)O -2.1%, CC(=O)c1c(C(C)=O)c(C)n(-c2ccc(O)cc2)c1C -4.3%, CCCCNC(=O)NC1(C(F)(F)F)Oc2ccccc2O1 -12%, CC(NC(=O)NCc1cccnc1)(C(F)(F)F)C(F)(F)F -6.1%, O=C(NCc1cccnc1)NC1(C(F)(F)F)Oc2ccccc2O1 12.3%, COCC(C)NC(=O)NC1(C(F)(F)F)Oc2ccc(Cl)cc2O1 (stereo not drawn) 34.9%, Cc1nccn1S(=O)(=O)c1ccc(Br)cc1Br -1.1%, OC(CC1CC12c1ccccc1-c1ncccc12)(c1ccccc1)c1ccccc1 (stereo not drawn) -45%, CCCCn1cc(C(=O)c2cc(Br)ccc2O)cc(C#N)c1=O -1.5%, CCCC1CCc2c(c3ccccc3[nH]c2=O)O1 (stereo not drawn) -5%, CC1CCc2c(c3ccccc3[nH]c2=O)O1 (stereo not drawn) 9%, Fc1ccc(CSc2nnc(-c3cnccn3)n2Cc2ccco2)cc1 7.7%, CCCCOC(=O)C(C)Nc1n[nH]c(=O)[nH]c1=O (stereo not drawn) 3.9%, CCCCOC(=O)CNc1n[nH]c(=S)[nH]c1=O -1.8%, CCN1CCN(Cc2nc3c(c(=O)n(C)c(=O)n3C)n2Cc2cccc3ccccc23)CC1 -34.1%, Cc1ccccc1CN(c1ccc(C(=O)N2CCc3ccccc3C2)cc1)S(C)(=O)=O -40.7%, O=C(c1cccs1)c1coc2ccc(O)c(CN3CCOCC3)c12 -1%, Cc1ccc(OCn2c(=O)sc3ccccc32)cc1 -9%, O=c1sc2ccccc2n1CCOc1ccccc1 33.9%
